Several values for one entry are separate records, joined by “and”; a condition that tells them apart may be missing. Equal values may be shown once. Entries with a potency or affinity are not part of this list.
What was measured:
Staphylococcus aureus = details: Concentration 32 ug.mL-1, ASSAY_TEST Inhibition of Bacterial Growth, detection method Absorption (OD600), MEDIA CAMHB, plate type 384well, NBS, CORNING #3640, time 18 hr
Escherichia coli = details: Concentration 32 ug.mL-1, ASSAY_TEST Inhibition of Bacterial Growth, detection method Absorption (OD600), MEDIA CAMHB, plate type 384well, NBS, CORNING #3640, time 18 hr

Structure (SMILES) | Inhibition (Staphylococcus aureus) [%] | Inhibition (Escherichia coli) [%] | Inhibition (Staphylococcus aureus; 32 ug/mL) | Inhibition (Escherichia coli; 32 ug/mL)
CCCCCCCC1CN(S(=O)(=O)c2ccc(C)cc2)N(C(=O)OC(C)(C)C)C1=O (configuration not stated) | 0.71 | -11.74 |  | 
O=C(OCc1ccccc1)N1CC(Cc2ccccc2)C(O)O1 (configuration not stated) | 13.58 | -3.12 |  | 
CC(C)(C)OC(=O)N1C(O)C(Cc2ccccc2)CN1S(=O)(=O)c1ccc([N+](=O)[O-])cc1 (configuration not stated) |  |  | 11.9% and 5.44% and 15.35% | 1.32% and -2.18% and -0.91%
O=C(OCc1ccccc1)N1OC(O)C2CCCCC21 (configuration not stated) | 6.89 | -5.21 |  | 
CC(C)(C)OC(=O)N1C(=O)C(Cc2ccccc2)CN1S(=O)(=O)c1ccc([N+](=O)[O-])cc1 (configuration not stated) |  |  | 9.07% and 7.14% and -8.81% | -5.13% and -6.6% and -4.72%
CC1CN(S(=O)(=O)c2ccc([N+](=O)[O-])cc2)N(C(=O)OC(C)(C)C)C1O (configuration not stated) | 60.53 | -0.56 |  | 
CC1CN(C(=O)OCc2ccccc2)OC1=O (configuration not stated) |  |  | 5.54% and 4.49% and 4.77% | -4.89% and -2.17% and -2.01%
CCCCCCCC1CN(S(=O)(=O)c2ccc(C)cc2)N(C(=O)OC(C)(C)C)C1O (configuration not stated) | 6.71 | -7.16 |  | 
CC1CN(C(=O)OCc2ccccc2)OC1O (configuration not stated) | 2.79 | -4.78 |  | 
CCCCCCCC1CN(S(=O)(=O)c2ccc(C)cc2)N(S(=O)(=O)c2ccc(C)cc2)C1O (configuration not stated) | 7.71 | -1.55 |  | 
CC(C)(C)OC(=O)N1C(O)C2CCCC2N1S(=O)(=O)c1ccc([N+](=O)[O-])cc1 (configuration not stated) | -6.71 | -4.07 |  | 
